Experimental data taken from PubChem BioAssay (NCATS).
Inconclusive results are not listed. A number with no mark means an inactive call. Calls of active or inactive are those of the source. Unless noted, the call rests on the fitted dose curve.

Test system: not listed separately
Experiment: qHTS assay for small molecule disruptors of the mitochondrial membrane potential - 1 hr assay (AID 651754); further: nearly all actives have a fitted effect of over 35% in size; further: potency means the concentration at half of the fitted maximal effect; on ratio change, negative = depolarisation: on the % scale 0 is the no-effect control and ±100 the full control effect
Details: series mostly up to 92.2 µM; ratio change, negative = depolarisation: at the top concentration
How it was run: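 HepG2 cells, attached overnight at 37C, were exposed to compound or DMSO vehicle for 1 hr at 37C, 5% CO2, then stained with Mito-MPS dye for 30 min. Red aggregate versus green monomer fluorescence reports membrane potential.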

Structure (SMILES)	ratio change, negative = depolarisation [%]	Potency
O=C(O)c1cc(O)c(O)c(O)c1	2.83	–
CN(C)c1ccc(N=NS(=O)(=O)O)cc1	–	15 µM (active)
CN(C)c1ccc(C(=C2C=CC(=[N+](C)C)C=C2)c2ccccc2)cc1	–	0.75 µM (active)
COc1cc(CNC(=O)CCCC/C=C/C(C)C)ccc1O	-15.2	–
Nc1ccc(O)c([N+](=O)[O-])c1	–	33.5 µM (active)
Nc1nc2ccc([N+](=O)[O-])cc2s1	–	16.8 µM (active)
C#C[C@]1(O)CC[C@H]2[C@@H]3CCc4cc(O)ccc4[C@H]3CC[C@@]21C	-17	–
c1cnc2c(c1)ccc1cccnc12	0.772	–
N=C1N=C(N)c2cc3ccccc3cc21	–	6.68 µM (active)
CCCCCCCCCCCCCCCCCC(=O)O	1.08	–
CC(C)NCC(O)COc1cccc2ccccc12 (configuration not stated)	9.25	–
CN1CCC[C@H]1c1cccnc1	1.58	–
COc1cc(/C=C/C(=O)CC(=O)/C=C/c2ccc(O)c(OC)c2)ccc1O	–	3.76 µM (active)
O=C1CN(/N=C/c2ccc([N+](=O)[O-])o2)C(=O)N1	–	37.6 µM (active)

Test system: not listed separately
Experiment: qHTS assay for small molecule disruptors of the mitochondrial membrane potential - 5 hr assay (AID 651755); further: nearly all actives have a fitted effect of over 40% in size; further: potency means the concentration at half of the fitted maximal effect; on ratio change, negative = disruption: on the % scale 0 is the no-effect control and ±100 the full control effect
Details: JC-1-type ratio dye; series mostly up to 92.2 µM; ratio change, negative = disruption: at the top concentration
How it was run: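 HepG2 cells, attached overnight at 37C, were exposed to compound or DMSO for 5 hr at 37C, 5% CO2. Mito-MPS dye was then added for 30 min, and fluorescence read at 490/535 nm (monomers) and 540/590 nm (aggregates).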

Structure (SMILES)	ratio change, negative = disruption [%]	Potency
O=C(O)c1cc(O)c(O)c(O)c1	6.54	–
CN(C)c1ccc(N=NS(=O)(=O)O)cc1	–	8.41 µM (active)
CN(C)c1ccc(C(=C2C=CC(=[N+](C)C)C=C2)c2ccccc2)cc1	–	0.841 µM (active)
COc1cc(CNC(=O)CCCC/C=C/C(C)C)ccc1O	-13	–
Nc1nc2ccc([N+](=O)[O-])cc2s1	–	16.8 µM (active)
C#C[C@]1(O)CC[C@H]2[C@@H]3CCc4cc(O)ccc4[C@H]3CC[C@@]21C	-12.9	–
CCCCCCCCCCCCCCCCCC(=O)O	4.51	–
CC(C)NCC(O)COc1cccc2ccccc12 (configuration not stated)	10.9	–
CN1CCC[C@H]1c1cccnc1	7.86	–
CN(C)CCC(c1ccc(Cl)cc1)c1ccccn1 (configuration not stated)	21.6	–
COc1cc(/C=C/C(=O)CC(=O)/C=C/c2ccc(O)c(OC)c2)ccc1O	–	5.96 µM (active)

Biological target: Tumor necrosis factor (Homo sapiens) (UniProt P01375)
Sequence (P01375 whole entry, looked up): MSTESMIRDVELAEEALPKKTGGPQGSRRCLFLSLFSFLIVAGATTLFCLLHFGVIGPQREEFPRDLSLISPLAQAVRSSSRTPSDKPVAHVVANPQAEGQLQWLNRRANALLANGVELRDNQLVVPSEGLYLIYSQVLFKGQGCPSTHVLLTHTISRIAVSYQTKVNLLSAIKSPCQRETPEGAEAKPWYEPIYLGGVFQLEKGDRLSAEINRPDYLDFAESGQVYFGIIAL
Experiment: qHTS assay to identify small molecules that stimulate Tumor Necrosis Factor-alpha (TNF-alpha) secretion (AID 651757; active means well fitted curve in the direction sought with a large enough effect in the signal ratio; the % refers to the signal ratio; further: 0% is about no effect)
Details: Human cells, HTRF 665/615 ratio; series mostly up to 92.2 µM; activation (TNF-alpha secretion): at the top concentration
How it was run: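 THP-1 cells were exposed to compounds for 17 hrs at 37 C, after which secreted TNF-alpha was measured by homogeneous HTRF (TR-FRET) using cryptate- and XL665-labeled anti-TNF-alpha antibodies, read after 3 hr at room temperature.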

Structure (SMILES)	activation (TNF-alpha secretion) [%]	outcome
COc1cc(CNC(=O)CCCC/C=C/C(C)C)ccc1O	-0.381	–
NCCO	-0.0113	–
CC1(C)S[C@@H]2[C@H](NC(=O)[C@H](N)c3ccccc3)C(=O)N2[C@H]1C(=O)O	0.277	–
O=C(O)/C=C\C(=O)O	0.671	–
C#C[C@]1(O)CC[C@H]2[C@@H]3CCc4cc(O)ccc4[C@H]3CC[C@@]21C	1.66	–
c1ccc2sc(SSc3nc4ccccc4s3)nc2c1	0.777	–
N=C1N=C(N)c2cc3ccccc3cc21	1.16	–
CCCCCCCCCCCCCCCCCC(=O)O	-0.269	–
CC(C)NCC(O)COc1cccc2ccccc12 (configuration not stated)	-0.221	–
CN1CCC[C@H]1c1cccnc1	-0.0259	–
CN(C)CCC(c1ccc(Cl)cc1)c1ccccn1 (configuration not stated)	0.286	–
CCCOC(=O)c1ccc(O)cc1	–	inactive
